Source: PubChem (several laboratories)
Most compounds without a hit are left out; they make up all but 0.98% or so of the library.
LANA-H2A inh = blockers of LANA interaction with H2A/H2B – biochemical, FP readout, HTS, primary screen. inhibition, % (test concentration not listed). AID 2629, 2010. actives 0.6% (n = 320,000). Protein LANA1 (Human herpesvirus 8 type P (isolate GK18)), Q9QR71. cell-free LANA-H2A/H2B peptide, fluorescence polarization; in the data active = inhibition mostly above about 10%, no sharp cut-off; inactive = mostly below about 6.7%
Target sequence (Q9QR71 whole entry, looked up): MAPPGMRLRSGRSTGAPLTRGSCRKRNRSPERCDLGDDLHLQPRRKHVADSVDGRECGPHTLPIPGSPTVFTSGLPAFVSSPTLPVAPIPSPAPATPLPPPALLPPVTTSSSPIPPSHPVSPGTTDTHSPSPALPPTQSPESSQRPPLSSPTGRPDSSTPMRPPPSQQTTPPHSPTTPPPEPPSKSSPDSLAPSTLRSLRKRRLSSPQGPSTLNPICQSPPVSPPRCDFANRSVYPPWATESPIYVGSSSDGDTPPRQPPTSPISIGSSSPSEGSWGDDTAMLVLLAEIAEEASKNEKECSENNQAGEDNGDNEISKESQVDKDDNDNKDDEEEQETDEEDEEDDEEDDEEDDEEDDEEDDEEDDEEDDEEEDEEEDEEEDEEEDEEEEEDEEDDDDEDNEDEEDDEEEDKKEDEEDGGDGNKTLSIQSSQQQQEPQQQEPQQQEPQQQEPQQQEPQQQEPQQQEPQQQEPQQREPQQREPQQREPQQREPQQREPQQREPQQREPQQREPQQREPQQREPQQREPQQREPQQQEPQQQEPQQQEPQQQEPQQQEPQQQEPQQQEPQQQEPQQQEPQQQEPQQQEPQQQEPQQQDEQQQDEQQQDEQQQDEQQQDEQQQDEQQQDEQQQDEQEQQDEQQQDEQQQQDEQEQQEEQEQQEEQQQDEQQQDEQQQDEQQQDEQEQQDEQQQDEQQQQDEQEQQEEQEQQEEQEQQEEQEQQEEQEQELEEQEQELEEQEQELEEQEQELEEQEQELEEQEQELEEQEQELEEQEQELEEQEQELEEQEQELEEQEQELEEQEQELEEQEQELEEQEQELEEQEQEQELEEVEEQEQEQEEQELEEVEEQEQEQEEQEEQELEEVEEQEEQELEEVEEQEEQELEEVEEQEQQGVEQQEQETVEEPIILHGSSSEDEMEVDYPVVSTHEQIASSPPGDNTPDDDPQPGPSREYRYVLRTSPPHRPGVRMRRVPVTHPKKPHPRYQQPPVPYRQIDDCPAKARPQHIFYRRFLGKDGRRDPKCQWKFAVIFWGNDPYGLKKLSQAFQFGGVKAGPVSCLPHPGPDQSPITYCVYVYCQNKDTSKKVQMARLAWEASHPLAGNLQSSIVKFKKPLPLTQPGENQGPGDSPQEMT
RTF Ca sens act = cardiac RTF calcium sensitivity activators, primary screen, biochemical, IANBD-TnC fluorescence, EC20 calcium; IANBD-labeled TnC RTF fluorescence at EC20 calcium; 0% EC20 calcium, 100% full calcium; activation, % at 7.2 µM; actives 0.24% (n = 340,000);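 active = activation above the mean over all tested compounds plus 3 SD, cut at about 30% in these data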;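 also: rise in fluorescence read as greater calcium sensitivity of cardiac thin filaments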
RTF Ca sens inh = cardiac RTF calcium sensitivity inhibitors, primary screen, biochemical, IANBD-TnC fluorescence, EC70 calcium. Troponin I, cardiac muscle (Homo sapiens) + Troponin T, cardiac muscle (Homo sapiens) + …. IANBD-labeled cardiac RTF, Ca2+ fluorescence. inhibition, % at 7.15 µM. actives 0.12% (n = 340,000). AID 493244, 2011;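 active = inhibition above the mean inhibition of all tested compounds plus 3 SD, cut at about 17% in these data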;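 also: assay run at fixed EC70 calcium of 1.6 mM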
C-LANA FP = inhibitors of KSHV C-LANA binding to DNA, primary screen, biochemical, fluorescence polarization, FAM-LBS DNA, MBP-C-LANA, single point; Kaposi's sarcoma herpesvirus LANA C-terminal domain (residues 932-1162) DNA binding; inhibition, % at 9 µM; actives 0.078% (n = 340,000); AID 504423, 2011;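 active = highest replicate inhibition at or above 60% at 9 µM, even if other replicates fall short; inactive = all replicates below 60% inhibition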;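 also: 0% = neutral control wells and 100% = 4 µM acridine orange control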
Keap1-Nrf2 PPI = Keap1-Nrf2 protein-protein interaction inhibitors, primary screen, biochemical, fluorescence polarization, single point | Keap1 Kelch-Nrf2 peptide fluorescence polarization, 1536-well | inhibition, % at 9.4 µM | actives 0.15% (n = 340,000) | AID 504523, 2011; in the data active = inhibition above about 12%;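 also: human Keap1 Kelch domain with fluorescein labeled Nrf2 9mer peptide probe; 0% = neutral control wells and 100% = peptide positive control; higher means more block of Keap1 binding to Nrf2 peptide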
* hit, by the source's call; / = no result given; + = active, no number.

SMILES | LANA-H2A inh | RTF Ca sens act | RTF Ca sens inh | C-LANA FP | Keap1-Nrf2 PPI
N#CC(C#N)=C1SC(=Nc2ccccc2)C(=Nc2ccccc2)N1c1ccccc1 | / | 4 | -1 | 0 | -2
Cc1ccc(C)c(C(=O)CN2C(=O)NC3(CCC(C)CC3)C2=O)c1 (stereo not given) | / | -4 | -2 | 0 | -2
COc1ccc2c(Cl)c(C(=O)NCCc3ccc(S(N)(=O)=O)cc3)sc2c1 | 2 | 2 | -3 | 1 | -2
O=C1N/C(=C/c2cccs2)C(=O)N1Cc1ccc(Br)cc1 | 1 | -1 | -7 | -2 | -1
CCC(C(=O)O)P(=O)(c1ccc(Cl)cc1)c1ccc(Cl)cc1 (stereo not given) | 13* | -15 | 10 | -1 | -1
CCN(c1ccccc1)S(=O)(=O)c1ccc(OC)c(NC(=O)CNC)c1 | -3 | 0 | -8 | -2 | 1
Nc1ccc(Oc2ccc(F)cc2)nc1 | 0 | -2 | -9 | 3 | -13
CC/C(=C\c1ccc(N(C)C)cc1)c1ccncc1 | / | 1 | 0 | 0 | -4
CCOC(=O)C1=C(O)/C(=C/c2cn(CC(=O)NCC3CCCO3)c3ccccc23)SC1=Nc1ccc(C)cc1 (stereo not given) | -1 | 135* | -20 | 21 | -7
COc1ccc(N2CC(C(=O)Nc3nnc(SCC(=O)NCC4CCCO4)s3)CC2=O)cc1 (stereo not given) | 34* | -3 | 0 | 1 | -10
CN(C)CCNc1ccc2nnn3c4ccc(O)cc4c(=O)c1c23 | / | -1 | -3 | -20 | -3
CC(C)(CC(=O)O)CC(=O)Nc1ccc(Oc2ccc(C(C)(C)C)cc2)nc1 | 2 | / | / | / | /
CC1CCCC(C)N1C(=O)c1cc2ncc(CCCl)cn2n1 (stereo not given) | 13* | 1 | 3 | 0 | 2
Cc1onc(-c2ccccc2Cl)c1C(=O)N1CCC(Cc2ccccc2)CC1 | 3 | 0 | 3 | 0 | -3
Cc1ccc(NC(=O)C2CCN(C(=O)c3ccccc3C)CC2)nc1 | 0 | 2 | -4 | 2 | -2
Cc1cccc(C)c1NC(=O)CN(C)C(=O)c1ccc2c(=O)n3c(nc2c1)CCC3 | 15* | -4 | 1 | 0 | 1
COc1ccc(C(=O)Nc2cc(C(C)=O)c(C)oc2=O)cc1 | 0 | 0 | -11 | -1 | -1
CC(C)c1nc(C(=O)N2CCc3c([nH]c4ccccc34)C2c2ccccn2)cs1 (stereo not given) | 14* | / | / | 0 | 3
CCCCN1C(=O)C2(OCCCO2)c2cccc(C)c21 | 18* | 2 | -12 | -5 | -2
O=C1CCCC2=C1C(c1cccs1)Nc1ccccc1N2 (stereo not given) | -1 | -2 | -11 | 1 | 3
O=C(CN1CCN(Cc2cccc(C(F)(F)F)c2)CC1)NCC(=O)Nc1ccc(F)c(F)c1F | / | 0 | 6 | 1 | 5
Cc1ccc2c(c1)nnn2C1CCN(S(=O)(=O)c2ccc(C(=O)O)cc2)CC1 | 126* | 1 | -1 | 0 | -3
C=CCNC(=S)Nc1ccc(Br)cc1F | 13* | 1 | 2 | -2 | -3
Cc1cccc(NS(=O)(=O)c2cccc(C(=O)NCC(c3ccc(F)cc3)N3CCOCC3)c2)c1 (stereo not given) | / | -6 | -2 | 0 | 2
CCOC(=O)c1c(C)[nH]c(C(=O)COc2ccc3ccc(=O)oc3c2)c1C | -11 | 1 | -7 | 1 | -3
SMILES | LANA-H2A inh | RTF Ca sens act | RTF Ca sens inh | C-LANA FP | Keap1-Nrf2 PPI
CCCCn1nc(-c2ccccc2)c2nc3ccccc3nc21 | 25* | / | / | / | /
C/C(=N\Nc1nncc2ccccc12)c1ccc(O)cc1 | 12* | -2 | 2 | -1 | 3
COc1ccc2c(=O)c3c(=O)n(Cc4ccco4)c(-c4ccccc4)nc3oc2c1 | 0 | 1 | 4 | 1 | -1
COc1ccc(CCNC(=O)c2cc(C)oc2C)cc1OC | -1 | -1 | -8 | -1 | -2
Cc1ccccc1C1CC(c2ccc(Br)cc2)Nc2nc(N)nn21 (stereo not given) | 17* | 12 | 0 | 0 | -4
CCN(CC)C(=O)[C@H]1C[C@H](CC(=O)NCCc2ccccn2)C(=O)N2CCc3c([nH]c4cc(-c5ccco5)ccc34)[C@]12C | / | -2 | -5 | -1 | +
Nc1ccc(SCC(=O)Nc2cccc([N+](=O)[O-])c2)cc1 | 71* | -3 | 8 | 0 | -3
N#CC1(NC(=O)COC(=O)c2nc(Cl)c(Cl)c(N)c2Cl)CCCCC1 | 14* | 7 | -6 | 0 | -6
CCN(CC)c1ccc(/C=C2\C(=N)N3N=C(CC(=O)N4CCOCC4)SC3=NC2=O)cc1 | -2 | 38* | -25 | 9 | -40
CCOC(=O)N1CCN(c2cc(NCCC(=O)O)c3c4c(onc24)-c2ccccc2C3=O)CC1 | 37* | 24 | 3 | -27 | -252
COCCCn1c(Cc2ccccc2)nnc1SCC(=O)N1CCCCC1 | 79* | 2 | -7 | 0 | -5
O=C(CCS(=O)(=O)c1ccccc1)NCc1ccccc1 | 37* | 2 | 2 | 1 | 3
CCOc1ccccc1NC(=O)Cn1c(=O)n(CCC(=O)NC2CCCC2)c(=O)c2ccccc21 | 31* | -1 | 2 | 2 | -6
CCSc1ncc(Cl)c(C(=O)Nc2ccc(S(=O)(=O)Nc3ncccn3)cc2)n1 | 1 | 4 | -8 | 1 | 4
Cc1ccc(N(CC(O)CN2CCCCC2)S(=O)(=O)c2ccccc2[N+](=O)[O-])cc1 (stereo not given) | -6 | -3 | 1 | 0 | 2
CCc1cc(-c2nc(N)ncc2-c2ccc(Br)cc2)c(O)cc1OC | 19* | -1 | -1 | 1 | -7
CCOc1cc(S(=O)(=O)NCc2ccco2)c(OCC)cc1-n1cnnn1 | -3 | 9 | -22 | -3 | -6
COCCN(C(=O)CN1CCCc2ccccc21)c1c(N)n(Cc2ccccc2)c(=O)[nH]c1=O | 0 | 61* | -100 | 24 | -4
CC(C)CN(C(=O)c1ccc(N2CCCC2=O)cc1)c1c(N)n(Cc2ccccc2)c(=O)[nH]c1=O | 26* | -6 | -5 | -1 | -7
COc1ccc(CN(Cc2cccnc2)C(=S)NCCc2ccccc2)cc1OC | 4 | 4 | -5 | -3 | -2
COc1ccc2c(c1)CC/C(=C\C=C\c1ccccc1OC)C2=O | 2 | 8 | 4 | 0 | -2
O=S(=O)(NC1CCCCC1Sc1ncccn1)c1ccccc1 (stereo not given) | 13* | 2 | 0 | 0 | -1
OC(C#CCN1CCCC1)(c1ccccc1)c1cccnc1 (stereo not given) | 27* | / | / | 0 | 1
Cc1cc(C)cc(N(C(=O)c2csnn2)C(C(=O)NC2CCCC2)c2ccccn2)c1 (stereo not given) | 3 | 4 | 10 | 0 | -4
Cc1cccc(-c2c3c(nc4c2c(=O)n(C)c(=O)n4C)-c2ccccc2C3O)c1 (stereo not given) | 0 | 2 | -15 | 0 | 0
C#CCN1Cc2ccccc2Oc2cc(Br)ccc2S1(=O)=O | / | -3 | -7 | 1 | -6
Cc1ccc(C(C)C)c(OCC(=O)Nc2ccc(N3CCN(S(C)(=O)=O)CC3)cc2)c1 | 50* | -1 | -3 | 2 | -6
